High-throughput results from PubChem.
Shown are actives, neighbours in structure and some others; about 1.3% of the full set was active somewhere.
TSG101-PTAP inh – blocks PTAP/TSG101 interaction to inhibit HIV-1 budding; 340,000 tested, under 10 active; Q99816; Fluorescence polarization, FITC-PTAP peptide / Tsg101 binding; AID 493005; Potency, µM (doses to about 115 µM), most hits filed as inhibitors; active means well fitted inhibition curve with a large enough effect in the main read-out, with a control signal flat, not every such curve was filed as active; inconclusive means small, poorly fitted or top-dose-only effect, or effect the other way, or a change in a side signal; inactive means no such curve, though single readings can be large or run the other way
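Compounds were pin-transferred onto Tsg101 binding domain (10 uM final) in HEPES pH 7.5 buffer, then FITC-PTAP peptide was added at 50 nM final. After 20 min at RT, polarization reported peptide displacement across a qHTS concentration series.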
TRPML1 blocker – blocks the human TRPML1 channel; activity change, negative = inhibition, % (no concentration beside the values); TRPML1-inducible cells, Ca2+ dye fluorescence, FDSS; hits give low values; inhibition of EC80 agonist-evoked calcium signal; actives 0.02% (n = 390,000); AID 624415; in the data active means activity change below about -50%; inconclusive means between about -30% and that limit;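 further: stimulus is agonist 54-4 at its EC80 concentration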
Target sequence (Q9GZU1 whole entry, looked up): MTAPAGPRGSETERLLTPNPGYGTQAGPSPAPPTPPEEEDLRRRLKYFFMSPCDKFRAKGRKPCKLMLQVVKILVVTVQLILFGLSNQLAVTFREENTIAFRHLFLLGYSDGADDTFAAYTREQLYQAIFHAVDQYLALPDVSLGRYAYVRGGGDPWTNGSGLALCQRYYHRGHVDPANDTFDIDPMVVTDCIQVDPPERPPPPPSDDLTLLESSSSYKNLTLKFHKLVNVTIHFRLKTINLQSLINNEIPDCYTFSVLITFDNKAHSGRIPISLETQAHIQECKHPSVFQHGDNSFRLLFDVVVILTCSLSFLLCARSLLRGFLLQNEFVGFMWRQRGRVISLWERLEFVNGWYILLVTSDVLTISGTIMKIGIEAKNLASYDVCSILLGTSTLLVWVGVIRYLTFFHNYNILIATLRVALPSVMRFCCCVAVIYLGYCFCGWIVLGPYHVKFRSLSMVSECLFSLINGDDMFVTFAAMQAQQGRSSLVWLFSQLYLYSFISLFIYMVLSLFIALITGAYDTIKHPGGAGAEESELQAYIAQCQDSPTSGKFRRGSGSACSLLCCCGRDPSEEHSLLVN
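Calcium fluorescence in TRPML1-DL cells induced overnight with Tet: a 110 s read after compound pin addition, then a 110 s antagonist read after challenge with 54-4 at 4 uM final (EC80).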
TRPML1 ag – activates the human TRPML1 channel. Q9GZU1. actives 0.12% (n = 410,000). TRPML1-expressing cells, Ca2+ dye fluorescence, FDSS. activation, % (test concentration not listed)
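Tet-induced TRPML1-DL cells, 1,500 per well, cultured overnight, were loaded with a no-wash Ca2+ dye for 45–90 min. Calcium fluorescence was recorded on the FDSS for 110 s after compound addition, before the EC80 agonist (4 uM 54-4) was added.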
BRCA1 expr act – BRCA1 expression activation; MCF7-BRCA1-FFLuc reporter, luminescence, 48 h; response scale: scaled: vehicle 0%, 10 µM genistein 100%; Potency, µM (top dose mostly 46.1 µM), actives largely listed as activators; actives 1.1% (n = 380,000); AID 624202; active means well fitted activation curve with a large enough effect; inconclusive means small, poorly fitted or top-dose-only effect; inactive means no such curve, though single readings can be large or run the other way; further: nearly all actives have a fitted effect of over 80% in size
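Activators of BRCA1 expression were detected as increased firefly luciferase luminescence in engineered MCF7 cells after 48 h compound incubation. Signals were scaled to genistein 10 microM as full activation.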
IL2 activator – IL-2 activation; AID 652025; actives 0.065% (n = 360,000); IL-2 activation reporter assay, cell-based qHTS; stimulated with anti-CD3/CD4/CD28 beads; in transgenic mouse T cells; activation, % (series mostly up to about 46 µM)
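Unstimulated transgenic mouse T cells preincubated 60 min with compound, then stimulated with anti-CD3/anti-CD4-coated beads plus anti-CD28 for 18 h at 37 degrees C. IL-2 response read as EGFP and DsRed fluorescence by plate cytometry.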
PKM2 activator – increases activity of human pyruvate kinase M2; P14618; purified PKM2, Kinase-Glo ATP luminescence, activation; response scale: 0% is enzyme alone, no compound; Potency, µM (titrated, usually from 57.5 µM), hits mostly activators; actives 0.34% (n = 260,000); active means well fitted activation curve with a large enough effect; inconclusive means small, poorly fitted or top-dose-only effect; inactive means no such curve, though single readings can be large or run the other way; further: nearly all actives have a fitted effect of over 55% in size
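Kinase-Glo luminescence reports ATP generated from ADP (0.1 mM) and PEP (0.5 mM) by purified hPK-M2 after 1 h at room temperature, pH 7.2 imidazole buffer; intermediate enzyme activity allows detecting inhibitors and activators.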
Numbers stand for hits; n = inactive; u = inconclusive; x = no result shown; [ ] = another dose, or the depositor's remark. Unless noted, no stated cut-off is given here; in the data, active means activation above about 50%; inconclusive means mostly about 30% to 49%; inactive means weaker than that.

SMILES	TSG101-PTAP inh	TRPML1 blocker	TRPML1 ag	BRCA1 expr act	IL2 activator	PKM2 activator
N#Cc1ccc(CSc2ccccn2)c(Cl)c1	n	n	n	n	n	n
CN(C)c1ccc(/C=C(\C#N)c2ccccc2)cc1	n	n	n	2.82µM	n	n
CCCCCCn1cnc2c(oc3nc4c(cc32)CCCC4)c1=O	n	n	n	3.55µM	n	n
Cc1cccc2c(=O)c(C(=O)NCc3cccs3)c[nH]c12	n	n	n	13µM	n	x
Cc1ccc(S(=O)(=O)N2CCN(c3nc(-c4cncnc4)nc4ccccc34)CC2)cc1	x	x	n	n	x	x
O=C(CCS(=O)(=O)c1ccccc1)Nc1ccc2c(c1)OCO2	n	n	n	7.94µM	n	n
C/C(NC(=O)c1ccccc1)=C1/C(=O)CC2C1C2(C)C (stereo not given)	n	n	n	11µM	n	n
CCc1cccc(NC(=O)CC2Oc3ccc(C)cc3NC2=O)c1 (stereo not given)	x	n	n	x	x	x
Cc1ccc(-c2cc(N)n(-c3ccc(F)cc3)n2)cc1	n	n	n	5.01µM	n	n
COc1ccc(NC(=O)c2cc(-c3cccs3)on2)cc1	n	n	n	4.47µM	n	n
O=C(c1ccco1)N1CCN(Cc2ccccc2Br)CC1	n	n	n	16µM	n	x
CCSc1nnc(NC(=O)c2ccccc2)s1	n	n	n	n	n	n
Clc1ccc(-c2nc(Cc3ccccc3)no2)cc1	n	n	n	u	n	n
CC(=Nc1ccc(Br)cc1)c1sc2ccccc2c1O	n	n	n	3.98µM	n	n
O=C(Cn1ccsc1=NC(=O)C(F)(F)F)c1ccccc1	n	n	n	7.9µM	n	n
CCCCn1cnc2c(oc3nc4c(cc32)CCCC4)c1=O	n	n	n	n	n	n
CCOc1ccc(OCc2ccc(C(=O)N3CCOCC3)cc2)cc1	n	n	n	n[1.84 µM]	n	n
c1ccc(OCCOc2ncnc3sccc23)cc1	n	n	n	7.08µM	n	n
N/C(=N\OC(=O)COc1ccccc1)c1ccncc1	n	n	n	13µM	n	n
O=Cc1ccc(/C=C2\C=Cc3ccccc32)cc1	x	x	n	n	x	x
Cc1cc(C(=O)OCC(N)=O)c(C)n1-c1ccccc1	n	n	n	n	n	n
Cc1cc(C)c(NC(=O)C(C)n2c(=O)c(C(F)(F)F)nc3ccccc32)c(C)c1 (stereo not given)	x	n	n	n	x	x
CCc1nn2c(=O)cc(COC(=O)c3ccccc3NC(=O)c3ccc(C(C)(C)C)cc3)nc2s1	x	n	n	x	x	x
COc1ccc(C(O)c2nc(-c3cnc4ccccc4c3)cs2)cc1 (stereo not given)	x	x	n	n	n	x
Cc1nnc(NCc2ccco2)s1	n	n	n	n	n	n
SMILES	TSG101-PTAP inh	TRPML1 blocker	TRPML1 ag	BRCA1 expr act	IL2 activator	PKM2 activator
COc1ccc(Nc2nc(N)c3ccccc3n2)c(OC)c1	n	n	n	3.5µM	n	n
N/C(=N\OC(=O)Cc1ccccc1)c1ccccn1	n	n	n	u	n	n
COc1ccc(Br)cc1CNC(=O)c1cnc2sc(N3CCCCCC3)nn2c1=O	x	n	n	x	x	x
CCOc1ccccc1NC(=O)c1cc2cc(C)ccc2n1C	x	n	n	x	x	x
COc1ccc(CNC(=O)c2ccc3c(c2)N(Cc2c(F)cccc2Cl)C(=O)CS3)cc1	x	n	n	n	x	x
Cc1ccc(NC(=O)CNC(=O)c2ccco2)cc1	n	n	n	11µM	n	x
Cn1c(CCNC(=O)c2ccco2)nc2cc(NS(=O)(=O)c3ccccc3)ccc21	n	n	n	n	n	3.16µM
Cc1ccc(NC(=O)c2ccc(OC(=O)COc3ccc(Cl)cc3C)cc2)cc1	n	n	n	u	n	n
O=C1CN(C(=O)c2ccc(S(=O)(=O)N3CCCCC3)cc2)C(c2ccc(F)cc2)c2cc(Br)ccc2N1 (stereo not given)	x	n	n	x	x	x
CSc1ccc(-c2nnc(NC(=O)c3ccc4c(c3)OCCO4)o2)cc1	x	n	n	x	x	x
